Experimental data from PubChem BioAssay AID720597 (Broad Institute, 2013).
Entries with a potency or affinity are not part of this list. The source made the active and inactive calls.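 Rule for the calls: active = fitted half-maximal dose no more than twice the top valid tested dose, for compounds that lower signal; inconclusive = fit invalid, or curve flat with activity between -70 and -30; inactive = potency past limit, curve flat within ±30, or signal increasing.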

target: NAD-dependent protein deacylase sirtuin-5, mitochondrial (Homo sapiens) (UniProt Q9NXA8); experiment: blockers of sirtuin-5 peptide desuccinylation – biochemical, fluorescence imaging, cherry-pick, set 6, dose response (AID 720597); details: Purified SirT5, succinyl-peptide-AMC/trypsin fluorescence; series mostly up to 15 µM;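 note: lower AMC signal can also come from blocking the trypsin step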
Sequence (Q9NXA8 whole entry, looked up): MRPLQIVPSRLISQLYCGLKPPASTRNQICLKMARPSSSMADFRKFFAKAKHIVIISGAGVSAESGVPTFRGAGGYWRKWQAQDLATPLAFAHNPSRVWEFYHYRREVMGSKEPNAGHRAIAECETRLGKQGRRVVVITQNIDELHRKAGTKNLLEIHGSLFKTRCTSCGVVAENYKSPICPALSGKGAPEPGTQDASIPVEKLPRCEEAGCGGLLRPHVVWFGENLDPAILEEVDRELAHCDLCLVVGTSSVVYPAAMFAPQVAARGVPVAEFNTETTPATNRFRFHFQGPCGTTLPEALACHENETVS

outcome, inactive:
C[C@@H]1CCCCO[C@H](CN(C)C(=O)Cc2ccccc2)[C@@H](C)CN([C@H](C)CO)C(=O)c2cc(NS(=O)(=O)c3cn(C)cn3)ccc2O1
O=C(CCN1CCCCC1)N[C@@H]1CC[C@@H](CC(=O)N2CCC(Cc3ccccc3)CC2)O[C@@H]1CO
COc1ccccc1-c1ccc2c(c1)O[C@@H](CN(C)S(=O)(=O)c1ccccc1)[C@H](C)CN([C@H](C)CO)S2(=O)=O
COc1ccc(S(=O)(=O)Nc2ccc3c(c2)C(=O)N([C@H](C)CO)C[C@@H](C)[C@@H](CN(C)Cc2ccc(C(F)(F)F)cc2)OCCCC[C@@H](C)O3)cc1
C[C@H]1CN([C@@H](C)CO)C(=O)Cc2cc(NS(=O)(=O)c3ccccc3)ccc2O[C@H]1CN(C)Cc1ccc(C(=O)Nc2ccccc2N)cc1
COc1ccc(CN(C)C[C@@H]2Oc3ccc(NC(=O)Nc4ccc(OC)cc4)cc3C(=O)N([C@@H](C)CO)C[C@H]2C)cc1
CCCC#Cc1ccc([C@H]2[C@@H](CO)N3CCCCN(S(=O)(=O)Cc4ccccc4)C[C@H]23)cc1
COc1cccc(NC(=O)N2CC(=O)N3[C@H](C2)[C@H](c2ccc(C#CCC4CCCC4)cc2)[C@@H]3CO)c1
OC[C@@H]1[C@H](c2ccccc2)C2(CN(Cc3nccs3)C2)N1Cc1cccnc1
Cc1noc(C)c1NC(=O)N(C)C[C@@H]1OCCCC[C@H](C)Oc2ccc(NC(=O)Nc3ccc(F)cc3)cc2C(=O)N([C@@H](C)CO)C[C@@H]1C
